Test results: PubChem BioAssay (NCI)
This is part of a sample that, as a whole, favours compounds with a hit. Of some 83,000 tested, about 20% had one in any assay.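 Testing used 96-well plates and a 48-hour single-concentration exposure. Example: -40 means 40% of the starting cells died.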 Calls of active or inactive are those of the source. How the source made its calls: active means growth percent below 10; inactive means the rest.

Experiments:
Assay in all cases: NCI-60 one-dose screen, 48 h (100 = growth as untreated, 0 = no growth, -100 = all killed)
Conditions in all cases: 10 µM unless noted
NCI-H23 lung = system: NCI-H23 lung
NCI-H226 lung = system: NCI-H226 lung
NCI-H322M lung = system: NCI-H322M lung
HOP-62 NSCLC = system: HOP-62 NSCLC
NCI-H460 lung = system: NCI-H460 lung
NCI-H522 lung = system: NCI-H522 lung
A549/ATCC NSCLC = system: A549/ATCC NSCLC
786-0 renal = system: 786-0 renal
COLO 205 colon = system: COLO 205 colon
DU-145 prostate = system: DU-145 prostate
K-562 leukemia = system: K-562 leukemia
MALME-3M melanoma = system: MALME-3M melanoma
MDA-MB-231 breast = system: MDA-MB-231 breast
RXF 393 renal = system: RXF 393 renal
SF-268 CNS = system: SF-268 CNS
SF-295 CNS = system: SF-295 CNS
SF-539 CNS = system: SF-539 CNS
UACC-257 melanoma = system: UACC-257 melanoma
M14 melanoma = system: M14 melanoma
HCT-15 colon = system: HCT-15 colon

Measured: growth

NC(=O)c1ncn([C@@H]2O[C@H](CO)[C@@H](O)[C@H]2O)n1
inactive: NCI-H23 lung 99.1% | NCI-H226 lung 106% | NCI-H322M lung 88.3% | HOP-62 NSCLC 97.2% | NCI-H460 lung 100% | NCI-H522 lung 70.6% | A549/ATCC NSCLC 91.2% | 786-0 renal 95.6% | COLO 205 colon 82.6% | DU-145 prostate 82.7% | K-562 leukemia 88.3% | MALME-3M melanoma 92.7% | MDA-MB-231 breast 89.5% | RXF 393 renal 119% | SF-268 CNS 109% | SF-295 CNS 95.5% | SF-539 CNS 108% | UACC-257 melanoma 103% | M14 melanoma 98.8% | HCT-15 colon 83.7%

c1ccc(N2CCN(c3nncc4ccccc34)CC2)nc1
inactive: NCI-H23 lung 105% | NCI-H226 lung 98.1% | NCI-H322M lung 114% | HOP-62 NSCLC 102% | NCI-H460 lung 108% | NCI-H522 lung 99.4% | A549/ATCC NSCLC 100% | 786-0 renal 104% | COLO 205 colon 106% | DU-145 prostate 99% | K-562 leukemia 106% | MALME-3M melanoma 109% | MDA-MB-231 breast 108% | RXF 393 renal 108% | SF-268 CNS 103% | SF-295 CNS 107% | SF-539 CNS 113% | UACC-257 melanoma 99% | M14 melanoma 102%

Cc1ccc2c(c1)C(=O)/C(=C/c1ncc([N+](=O)[O-])n1C)O2
inactive: NCI-H226 lung 65.7% | NCI-H322M lung 75.6% | HOP-62 NSCLC 61.2% | SF-295 CNS 18% | SF-539 CNS 39.1%
active: NCI-H23 lung -2.65% | NCI-H460 lung -38% | NCI-H522 lung -64.1% | A549/ATCC NSCLC 6.86% | 786-0 renal 2.46% | COLO 205 colon -74.8% | DU-145 prostate -25.9% | K-562 leukemia 0.705% | MALME-3M melanoma -46.7% | MDA-MB-231 breast -40.1% | RXF 393 renal -57.7% | SF-268 CNS -31.9% | UACC-257 melanoma -34.6% | M14 melanoma -55.8%

COc1ccc2c(c1)C(=O)/C(=C/c1ccc([N+](=O)[O-])s1)O2
inactive: NCI-H226 lung 60% | NCI-H322M lung 11.4% | HOP-62 NSCLC 35.2% | 786-0 renal 28.1% | DU-145 prostate 43.8%
active: NCI-H23 lung 7.22% | NCI-H460 lung -3.34% | NCI-H522 lung -86.4% | A549/ATCC NSCLC 8.34% | COLO 205 colon -64.7% | K-562 leukemia 3.01% | MALME-3M melanoma -46.3% | MDA-MB-231 breast -71.1% | RXF 393 renal -63% | SF-268 CNS -72.7% | SF-295 CNS 5.53% | SF-539 CNS -46.2% | UACC-257 melanoma -0.975% | M14 melanoma -20.6%

Cc1cc(Cl)ccc1Nc1nc(C(F)(F)F)ccc1C(=O)NCC(=O)N/N=C/c1c(Cl)cccc1Cl
inactive: NCI-H23 lung 74.6% | NCI-H226 lung 89.5% | NCI-H322M lung 80.9% | HOP-62 NSCLC 102% | NCI-H460 lung 80.7% | NCI-H522 lung 75.8% | A549/ATCC NSCLC 44.9% | 786-0 renal 94.9% | COLO 205 colon 87.3% | DU-145 prostate 49.9% | K-562 leukemia 50.2% | MALME-3M melanoma 92.2% | MDA-MB-231 breast 61.6% | RXF 393 renal 107% | SF-268 CNS 31% | SF-295 CNS 54.2% | SF-539 CNS 79.4% | UACC-257 melanoma 149% | M14 melanoma 75.8% | HCT-15 colon 60.8%

O=C(Cn1ccnc1)NC(c1ccccc1)c1ccccc1
inactive: NCI-H23 lung 94.8% | NCI-H226 lung 100% | NCI-H322M lung 98.7% | HOP-62 NSCLC 96% | NCI-H460 lung 103% | NCI-H522 lung 93.2% | A549/ATCC NSCLC 105% | 786-0 renal 103% | COLO 205 colon 109% | DU-145 prostate 112% | K-562 leukemia 98.6% | MALME-3M melanoma 104% | MDA-MB-231 breast 99.6% | RXF 393 renal 104% | SF-268 CNS 97.7% | SF-295 CNS 97.6% | SF-539 CNS 86.2% | UACC-257 melanoma 104% | M14 melanoma 102% | HCT-15 colon 101%

Clc1cc(Cl)c(OCC#CI)cc1Cl
active: COLO 205 colon 5.9% | MALME-3M melanoma 0.95% | RXF 393 renal -11.9% | UACC-257 melanoma -3.08%
inactive: NCI-H23 lung 97.3% | NCI-H226 lung 43.1% | NCI-H322M lung 127% | HOP-62 NSCLC 108% | NCI-H460 lung 100% | NCI-H522 lung 18% | A549/ATCC NSCLC 101% | 786-0 renal 98.9% | DU-145 prostate 86.8% | K-562 leukemia 69.5% | MDA-MB-231 breast 83.2% | SF-268 CNS 98.6% | SF-295 CNS 101% | SF-539 CNS 33.2% | M14 melanoma 37.7%

C=CC1=C(C(=O)O)N2C(=O)[C@@H](NC(=O)/C(=N\O)c3csc(N)n3)[C@H]2SC1 (stereo in doubt)
inactive: NCI-H23 lung 96% | NCI-H226 lung 101% | NCI-H322M lung 109% | HOP-62 NSCLC 105% | NCI-H460 lung 105% | NCI-H522 lung 106% | A549/ATCC NSCLC 99.4% | 786-0 renal 105% | COLO 205 colon 103% | DU-145 prostate 113% | K-562 leukemia 104% | MALME-3M melanoma 111% | MDA-MB-231 breast 105% | RXF 393 renal 117% | SF-268 CNS 108% | SF-295 CNS 104% | SF-539 CNS 95.2% | UACC-257 melanoma 96.3% | M14 melanoma 114%

CCCc1cc(=O)n2c(C(=O)Nc3ccccc3OC)c(C(=O)Nc3ccc(F)cc3)sc2n1
inactive: NCI-H23 lung 63% [30 µM] | NCI-H226 lung 62.3% [30 µM] | NCI-H322M lung 57.9% [30 µM] | NCI-H460 lung 44.6% [30 µM] | NCI-H522 lung 46.7% [30 µM] | A549/ATCC NSCLC 16.1% [30 µM] | 786-0 renal 36.2% [30 µM] | COLO 205 colon 72.5% [30 µM] | DU-145 prostate 53.9% [30 µM] | MALME-3M melanoma 64.1% [30 µM] | MDA-MB-231 breast 58.3% [30 µM] | UACC-257 melanoma 76.3% [30 µM] | M14 melanoma 80.6% [30 µM] | HCT-15 colon 79% [30 µM]
active: HOP-62 NSCLC -16.7% [30 µM] | K-562 leukemia 3.51% [30 µM] | RXF 393 renal -19.5% [30 µM] | SF-268 CNS -16.3% [30 µM] | SF-295 CNS -18.7% [30 µM] | SF-539 CNS -47% [30 µM]

Clc1ccc([C@@H]2C[C@@H]3Cc4cc(Br)c5ccccc5c4N2O3)c(Cl)c1
inactive: NCI-H23 lung 78.6% | NCI-H226 lung 95.7% | NCI-H322M lung 90.7% | HOP-62 NSCLC 87.2% | NCI-H460 lung 93.3% | NCI-H522 lung 43.8% | A549/ATCC NSCLC 70.8% | 786-0 renal 95% | COLO 205 colon 98.4% | DU-145 prostate 93.3% | K-562 leukemia 23.8% | MALME-3M melanoma 61.7% | MDA-MB-231 breast 89.1% | RXF 393 renal 88.9% | SF-268 CNS 85.8% | SF-295 CNS 65.5% | SF-539 CNS 91.4% | UACC-257 melanoma 66.1% | M14 melanoma 75.6%

NC(=O)c1ccccc1NC(=O)c1ccccc1Cl
inactive: NCI-H23 lung 104% | NCI-H226 lung 105% | NCI-H322M lung 109% | HOP-62 NSCLC 112% | NCI-H460 lung 114% | NCI-H522 lung 96.5% | A549/ATCC NSCLC 98.3% | 786-0 renal 102% | COLO 205 colon 121% | DU-145 prostate 113% | K-562 leukemia 89.9% | MALME-3M melanoma 130% | MDA-MB-231 breast 99.6% | RXF 393 renal 82.1% | SF-268 CNS 108% | SF-295 CNS 90.5% | SF-539 CNS 109% | UACC-257 melanoma 88.7% | M14 melanoma 112% | HCT-15 colon 95.6%

O=C1/C(=C/c2ccc([N+](=O)[O-])o2)Oc2ccc(Br)cc21
active: NCI-H522 lung -66.1% | COLO 205 colon 8.53% | K-562 leukemia -1.79% | MALME-3M melanoma -28.3% | RXF 393 renal -29.6% | HCT-15 colon 0.437%
inactive: NCI-H23 lung 74.1% | NCI-H226 lung 98% | NCI-H322M lung 75.6% | HOP-62 NSCLC 94.3% | NCI-H460 lung 107% | A549/ATCC NSCLC 107% | 786-0 renal 28.3% | DU-145 prostate 72.1% | MDA-MB-231 breast 42.8% | SF-268 CNS 48.1% | SF-295 CNS 99.4% | SF-539 CNS 88% | UACC-257 melanoma 69.1% | M14 melanoma 44.9%

CC(C)c1ccc(C(=O)Nc2sc3c(CN(C)C)c(O)ccc3c2C(N)=O)cc1
active: K-562 leukemia -41.3% | UACC-257 melanoma 9.32% | HCT-15 colon -48.7%
inactive: NCI-H23 lung 49.1% | NCI-H226 lung 86.9% | NCI-H322M lung 65.5% | HOP-62 NSCLC 64.4% | NCI-H460 lung 72% | NCI-H522 lung 43.7% | A549/ATCC NSCLC 33% | 786-0 renal 49.6% | COLO 205 colon 47.1% | DU-145 prostate 51.9% | MALME-3M melanoma 63.9% | MDA-MB-231 breast 38.5% | RXF 393 renal 12.2% | SF-268 CNS 69.3% | SF-295 CNS 61.9% | SF-539 CNS 40.8% | M14 melanoma 18.5%

CC(=O)c1cc(C(=O)c2ccc3c(c2)Sc2ccccc2N3)c2c(C)cc(C)cn12
inactive: NCI-H23 lung 26.7% | NCI-H226 lung 30% | NCI-H322M lung 44.9% | HOP-62 NSCLC 20.8% | MALME-3M melanoma 69.6% | RXF 393 renal 34.3% | SF-268 CNS 11.9% | UACC-257 melanoma 26.9% | HCT-15 colon 15%
active: NCI-H460 lung 0.69% | NCI-H522 lung -31.2% | A549/ATCC NSCLC 3.95% | 786-0 renal 4% | COLO 205 colon -37.4% | DU-145 prostate 2.22% | K-562 leukemia 4.47% | MDA-MB-231 breast -13.5% | SF-295 CNS -1.02% | SF-539 CNS -2.53% | M14 melanoma 9.62%

CC(C)(C)c1ccc(C(O)CCCN2CCC(C(O)(c3ccccc3)c3ccccc3)CC2)cc1 (centres undefined)
active: NCI-H23 lung 4.7% | HOP-62 NSCLC -79.5% | NCI-H460 lung -84.9% | NCI-H522 lung -74.6% | A549/ATCC NSCLC -39.8% | 786-0 renal -97.4% | COLO 205 colon -86.9% | DU-145 prostate -75.7% | K-562 leukemia -39.9% | MALME-3M melanoma -78.5% | MDA-MB-231 breast -89.4% | RXF 393 renal -97.8% | SF-268 CNS -65.6% | SF-295 CNS -69.7% | SF-539 CNS -76.4% | UACC-257 melanoma -78.2% | M14 melanoma -91.3% | HCT-15 colon -73.7%
inactive: NCI-H226 lung 57.5% | NCI-H322M lung 53.8%
